Shown are actives, neighbours in structure and some others; about 3.7% of the full set was active somewhere.
BRCA1 expr act = increases BRCA1 expression. MCF7-BRCA1-FFLuc reporter, luminescence, 48 h; response scale: scaled: vehicle 0%, 10 µM genistein 100%. Potency, µM (highest dose often 46.1 µM), actives largely listed as activators. 380,000 tested, 1.1% active. AID 624202; also: nearly all actives have a fitted effect of over 80% in size
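Reporter cells (MCF7, BRCA1 promoter-firefly luciferase) received library compounds across a concentration series for 48 h. End-point luminescence was measured and concentration-effect curves derived after normalization.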
D3 antag = antagonists of human D3 dopamine receptor; P35462; AID 652054; D3R cells, DiscoveRx beta-arrestin luminescence, antagonist mode; active compounds read low; 360,000 tested, 2.5% active; max response, negative = inhibition, %; in the data active = max response below about -50%; inconclusive = no clear call, values can overlap the other calls
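Cells expressing the human receptor were seeded at 1500 cells/well, incubated overnight at 37 degrees C in 5% CO2, then exposed to library compounds with dopamine controls for 90 minutes at 37 degrees C before luminescent detection.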
B2AR arrestin = recruits beta-arrestin to the human beta2-adrenergic receptor; P07550; beta-arrestin recruitment to beta2AR, cell-based reporter; Potency, µM (top dose mostly 46.1 µM), most hits filed as activators; 330,000 tested, 0.02% active; AID 492947; also: nearly all actives have a fitted effect of over 65% in size
Target sequence (P07550 whole entry, looked up): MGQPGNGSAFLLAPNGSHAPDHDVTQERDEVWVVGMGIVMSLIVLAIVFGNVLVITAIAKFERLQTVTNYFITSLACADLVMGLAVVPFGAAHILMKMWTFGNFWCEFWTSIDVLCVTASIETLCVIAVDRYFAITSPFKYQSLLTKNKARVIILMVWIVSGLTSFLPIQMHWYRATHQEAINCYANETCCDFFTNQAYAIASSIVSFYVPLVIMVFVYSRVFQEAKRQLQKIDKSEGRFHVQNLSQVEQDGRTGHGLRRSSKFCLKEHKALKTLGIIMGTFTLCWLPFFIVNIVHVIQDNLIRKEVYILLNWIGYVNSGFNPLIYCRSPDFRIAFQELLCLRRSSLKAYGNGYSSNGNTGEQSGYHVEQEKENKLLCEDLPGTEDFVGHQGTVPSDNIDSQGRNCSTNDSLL
RGS4 inhibitor = inhibitors of human regulator of G protein signaling 4; Transcreener GDP fluorescence polarization, RGS4-accelerated GTP hydrolysis; AID 504845; Potency, µM (titrated, usually from 114 µM), hits mostly inhibitors; 390,000 tested, 0.039% active; P49798; also: nearly all actives have a fitted effect of over 75% in size
Target sequence (P49798 whole entry, looked up): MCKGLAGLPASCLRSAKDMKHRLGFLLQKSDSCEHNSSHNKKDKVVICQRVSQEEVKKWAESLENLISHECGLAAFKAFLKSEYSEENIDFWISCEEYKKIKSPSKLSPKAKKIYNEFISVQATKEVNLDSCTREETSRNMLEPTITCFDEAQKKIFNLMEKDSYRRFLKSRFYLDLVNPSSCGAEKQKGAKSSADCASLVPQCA
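MLSMR compounds (23 nl, pin-transferred) preincubated 10 min at room temperature with a 500nM (2x) first reagent, then RGS4 at 900nM (2x) plus Transcreener GDP mix added; fluorescence polarization (620/688 nm) read before and after 90 min at 30 °C.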
D3 ag = D3 dopamine receptor (human) agonism; P35462; D3R DiscoveRx beta-arrestin cells, luminescence, 90 min; max activation, %; 410,000 tested, 0.58% active; in the data active = max activation above about 30%
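Agonist-mode cell screen: cells plated at 1500/well and incubated overnight at 37 °C, then exposed to library compounds for 90 min at 37 °C. Detection reagent was added for 30–60 min at room temperature, and luminescence was read.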
PTHR1 ag = PTHR1 (human) receptor agonism | Q03431 | HEK293 GP2 PTHR1 cells, GloSensor cAMP luminescence, 1 h | Potency, µM (top dose mostly 115 µM), most hits filed as activators | 410,000 tested, 0.075% active; also: nearly all actives have a fitted effect of over 55% in size
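HEK-293-derived GP2 cells expressing PTHR1 and a GloSensor cAMP reporter, 3,000/well, plated overnight, given luciferin plus IBMX (each 0.5 mM as added) for 1 h at 37 °C, then compound for 1 h at 37 °C. Luminescence was read after 15 min at room temperature.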
Each line names hits and unclear results; the compound was inactive in the other large screens; ! = repeats disagree. Unless noted, calls follow the shape of the dose curve; as a rule, active = well fitted curve in the direction sought with a large enough effect; inconclusive = small, poorly fitted or top-dose-only effect, or another doubt; inactive = no such curve, though single readings can be large; an effect the other way counts as inactive or inconclusive.

Cc1ccc(OCC(=O)Nc2ccc3c(c2)nc(CCN2CCCC2)n3C)cc1	none (no result: B2AR arrestin, RGS4 inhibitor)
O=C(Nc1cccc(-c2ccc(N3CCOCC3)nn2)c1)c1ccccc1Cl	BRCA1 expr act 2.5µM
O=C(O)CC(C(=O)O)C(c1ccccc1)c1ccccc1 (stereo not given)	none (no result: B2AR arrestin)
CCOc1ccc2nc(NC(=O)CCC(=O)c3cccs3)sc2c1	BRCA1 expr act 1.8µM, D3 antag inconclusive
CN(C)C(CNC(=O)c1ccc(C(=O)c2ccccc2)cc1)c1ccccc1 (stereo not given)	D3 antag -57
O=C1NC2(C=Cc3c(ccc4ccccc34)O2)Oc2ccccc21 (stereo not given)	D3 antag -51
CC1CN(C=O)CC(C)N1CCN1C(C)CN(C=O)CC1C (stereo not given)	none (no result: B2AR arrestin)
CC(=O)OCCNc1cc(SC(C)C)c2nonc2c1[N+](=O)[O-]	none
Cc1ccc(NN2C(=O)C=C(c3ccccc3)C2=O)cc1	RGS4 inhibitor inconclusive
O=C(NCC(c1ccc(F)cc1)N1CCOCC1)c1ccc(-c2ccccc2)cc1 (stereo not given)	none
Nc1nc(CSC(=S)N2CCCCC2)nc(Nc2ccccc2)n1	BRCA1 expr act 14.1µM
Cn1c2ccc(F)cc2c2nnc(SCC(=O)Nc3cccc(O)c3)nc21	D3 ag 34.0
Cc1cccc(Cn2nc(C)cc2NC(=O)CCCn2ccc([N+](=O)[O-])n2)c1	none
Cc1cc(/C=C(/C#N)c2nc3ccccc3[nH]2)c(C)n1-c1cc(C(=O)O)cc(C(=O)O)c1	none
O=C(c1ccccc1)c1coc2c1C(=O)c1ccccc1C2=O	none
COc1cccc(N2CC(NC(=O)c3ccco3)CC2=O)c1 (stereo not given)	none (no result: BRCA1 expr act, D3 antag, B2AR arrestin)
COc1ccc(NC(=O)c2noc3c2CSc2ccccc2-3)cc1Cl	none (no result: BRCA1 expr act, D3 antag, B2AR arrestin)
COc1cccc(NC(=O)NCCC2=CCCCC2)c1	BRCA1 expr act 5µM
CCCNC(=O)CSc1nc2[nH]ncc2c(=O)[nH]1	none
C#CCOCCOCCOCCNc1nc(N2CCN(C(=O)Cn3cc(CCO)nn3)CC2)nc(N2CCN(C(=O)[C@H]([C@@H](C)CC)n3cc(CCCN=C(N)N)nn3)CC2)n1	D3 ag 53 (no result: B2AR arrestin)
CC(=O)Nc1sc2c(c1CN1CCN(c3ccccn3)CC1)CCCC2	D3 antag -62
COc1ccccc1OC(C)C(=O)Nc1ccccc1C(=O)NCc1cccnc1 (stereo not given)	none
COc1ccc(-c2cc(C(F)(F)F)nc(N3CCN(C)CC3)n2)cc1	D3 antag -66
OC[C@H]1O[C@H](n2cnc3c(N[C@H]4CCC[C@@H]4O)ncnc32)[C@H](O)[C@@H]1O	none (no result: BRCA1 expr act, D3 antag, B2AR arrestin, D3 ag, PTHR1 ag)
CC1CN(Cc2c(O)ccc3c2oc(=O)c2ccccc23)CC(C)O1 (stereo not given)	D3 antag -66.2
O=C(N/N=C/c1c[nH]c2ccccc12)c1ccccc1	BRCA1 expr act 10µM
O=C(NNC(=O)c1ccccc1F)c1cccc(S(=O)(=O)N2CCc3ccccc32)c1	none
O=C(CCN1CCc2ccccc2C1)Nc1ccccc1F	D3 antag -77.9
CC(=O)Nc1ccc2nc(SCC(=O)Nc3ccc(N4CCOCC4)c(Cl)c3)sc2c1	BRCA1 expr act 13µM
Cc1ccc2sc(N(CCN(C)C)C(=O)c3ccc4ccccc4c3)nc2c1C	D3 antag -73, PTHR1 ag inconclusive
COC(=O)c1ccccc1NC(=O)CN1CCc2ccccc2C1	none
OCCCNc1ncnc2sc3c(c12)CCN(Cc1ccccc1)C3	none
O=C(CC1N=C(Cc2ccccc2)NNC1=O)N/N=C/c1ccc([N+](=O)[O-])cc1 (stereo not given)	none
O=C1C=C(NC2CCCC2)CC(c2ccccc2)C1 (stereo not given)	B2AR arrestin 3.55µM
CCCCNc1ccc2c(c1)C1CC2CCN1C(=O)OCc1ccccc1 (stereo not given)	BRCA1 expr act 8.9µM, D3 antag inconclusive (no result: B2AR arrestin)
COc1ccccc1CNC(=O)N1CCN(S(=O)(=O)c2ccc(Cl)cc2)CC1	none
Cc1ccc(NS(=O)(=O)c2cccc(C(=O)NC3CCN(Cc4ccccc4)CC3)c2)c(C)c1	D3 antag -97 (no result: B2AR arrestin)
Nc1c(C(=O)Nc2ccc(Cl)cc2)oc2ccccc12	BRCA1 expr act 2.5µM
CC12CCC(C(=O)N(CSC(=S)N/N=C\c3ccccc3)C1=O)C2(C)C (stereo not given)	D3 antag -69
C[C@@H]1CN([C@@H](C)CO)C(=O)c2cc(Br)cnc2O[C@H]1CN(C)Cc1cccnc1	none (no result: B2AR arrestin, RGS4 inhibitor)
Cn1cnc(S(=O)(=O)N2CCC(C(=O)N3CCN(c4ccccc4F)CC3)CC2)c1	none (no result: BRCA1 expr act, D3 antag, B2AR arrestin)
O=C(CN1CCN(c2ncccn2)CC1)N1CCc2ccccc21	D3 antag -81.7
Cc1cc(/C=N/O)c(C)n1-c1ccc(Br)cc1	none
Cn1c2c(c(=O)n3ncnc13)CCCC2	RGS4 inhibitor inconclusive
COc1cccc(-c2cc3nc(NCc4cccnc4)n(C)c(=O)c3s2)c1	none (no result: B2AR arrestin, RGS4 inhibitor)
Cc1ccc(S(=O)(=O)CCC(=O)N2CCN(c3ccc(Cl)cc3)CC2)cc1	D3 ag 32
Nc1nnc(SC2CC(=O)N(c3ccccc3)C2=O)s1 (stereo not given)	D3 antag -54.8, RGS4 inhibitor inconclusive
COc1ccc(/C=C/C(=O)Nc2ccccc2C(=O)NCC(c2ccc(OC)cc2)N(C)C)cc1 (stereo not given)	D3 antag -96
Cc1ccc2[nH]c3c(c2c1)CN(C)CC3	D3 antag inconclusive
Cc1cc2c(Nc3ccccc3)ncnc2s1	D3 antag -61.2
COc1ccc(S(=O)(=O)NCCC(=O)NC2CCCCC2C)cc1[N+](=O)[O-] (stereo not given)	none
O=C(NC(=S)/C(=C1\CCCCCN1)[N+](=O)[O-])c1ccccc1	none
